Source: ChEMBL document CHEMBL1961873, “Compounds: GSK PKIS; Assays: Nanosyn kinase panel” (2012)

Legend:
[1] = target: Leukocyte tyrosine kinase receptor (Homo sapiens) (UniProt P29376); settings: at 1 µM;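 also: each value is the mean inhibition of LTK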
[2] = target: Tyrosine-protein kinase Lyn (Homo sapiens) (UniProt P07948); settings: at 0.1 µM
[3] = target: Tyrosine-protein kinase Lyn (Homo sapiens) (UniProt P07948); settings: at 1 µM
[4] = target: Tyrosine-protein kinase Lyn (Homo sapiens) (UniProt P07948); settings: at 0.1 µM; remark: listed apart in the source
[5] = target: Tyrosine-protein kinase Lyn (Homo sapiens) (UniProt P07948); settings: at 1 µM; remark: listed apart in the source
[6] = target: T1, Tyrosine-protein kinase Mer (Homo sapiens) (UniProt Q12866); settings: at 0.1 µM
T1 sequence (whole entry): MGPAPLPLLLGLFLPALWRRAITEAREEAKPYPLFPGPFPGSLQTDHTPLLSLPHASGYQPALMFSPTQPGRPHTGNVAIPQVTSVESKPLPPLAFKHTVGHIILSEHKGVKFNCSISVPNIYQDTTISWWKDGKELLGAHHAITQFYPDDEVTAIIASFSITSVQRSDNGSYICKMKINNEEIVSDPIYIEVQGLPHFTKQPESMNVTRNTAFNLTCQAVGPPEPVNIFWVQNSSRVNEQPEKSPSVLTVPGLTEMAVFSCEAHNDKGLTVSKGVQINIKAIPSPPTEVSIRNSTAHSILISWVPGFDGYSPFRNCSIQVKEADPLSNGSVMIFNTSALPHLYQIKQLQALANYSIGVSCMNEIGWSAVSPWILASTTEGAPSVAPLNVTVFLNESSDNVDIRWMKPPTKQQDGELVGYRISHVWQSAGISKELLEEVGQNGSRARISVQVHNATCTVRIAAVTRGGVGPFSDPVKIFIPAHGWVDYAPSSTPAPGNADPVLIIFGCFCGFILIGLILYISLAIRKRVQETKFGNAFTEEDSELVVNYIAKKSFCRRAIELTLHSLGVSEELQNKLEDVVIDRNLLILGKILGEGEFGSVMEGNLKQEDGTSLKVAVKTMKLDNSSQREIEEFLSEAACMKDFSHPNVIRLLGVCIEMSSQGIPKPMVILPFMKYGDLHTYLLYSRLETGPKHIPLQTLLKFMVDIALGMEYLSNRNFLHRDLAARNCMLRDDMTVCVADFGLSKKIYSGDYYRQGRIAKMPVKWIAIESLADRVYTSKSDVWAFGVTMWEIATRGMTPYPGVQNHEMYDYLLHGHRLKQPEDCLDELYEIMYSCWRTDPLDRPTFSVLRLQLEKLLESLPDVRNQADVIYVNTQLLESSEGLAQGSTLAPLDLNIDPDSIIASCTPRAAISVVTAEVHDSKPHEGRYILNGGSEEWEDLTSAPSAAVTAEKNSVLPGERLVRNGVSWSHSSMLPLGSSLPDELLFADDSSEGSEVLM

[7] = target: T1, Tyrosine-protein kinase Mer (Homo sapiens); settings: at 1 µM
[8] = target: Hepatocyte growth factor receptor (Homo sapiens) (UniProt P08581); settings: at 0.1 µM
Chain of Hepatocyte growth factor receptor (Homo sapiens) (P08581 whole entry): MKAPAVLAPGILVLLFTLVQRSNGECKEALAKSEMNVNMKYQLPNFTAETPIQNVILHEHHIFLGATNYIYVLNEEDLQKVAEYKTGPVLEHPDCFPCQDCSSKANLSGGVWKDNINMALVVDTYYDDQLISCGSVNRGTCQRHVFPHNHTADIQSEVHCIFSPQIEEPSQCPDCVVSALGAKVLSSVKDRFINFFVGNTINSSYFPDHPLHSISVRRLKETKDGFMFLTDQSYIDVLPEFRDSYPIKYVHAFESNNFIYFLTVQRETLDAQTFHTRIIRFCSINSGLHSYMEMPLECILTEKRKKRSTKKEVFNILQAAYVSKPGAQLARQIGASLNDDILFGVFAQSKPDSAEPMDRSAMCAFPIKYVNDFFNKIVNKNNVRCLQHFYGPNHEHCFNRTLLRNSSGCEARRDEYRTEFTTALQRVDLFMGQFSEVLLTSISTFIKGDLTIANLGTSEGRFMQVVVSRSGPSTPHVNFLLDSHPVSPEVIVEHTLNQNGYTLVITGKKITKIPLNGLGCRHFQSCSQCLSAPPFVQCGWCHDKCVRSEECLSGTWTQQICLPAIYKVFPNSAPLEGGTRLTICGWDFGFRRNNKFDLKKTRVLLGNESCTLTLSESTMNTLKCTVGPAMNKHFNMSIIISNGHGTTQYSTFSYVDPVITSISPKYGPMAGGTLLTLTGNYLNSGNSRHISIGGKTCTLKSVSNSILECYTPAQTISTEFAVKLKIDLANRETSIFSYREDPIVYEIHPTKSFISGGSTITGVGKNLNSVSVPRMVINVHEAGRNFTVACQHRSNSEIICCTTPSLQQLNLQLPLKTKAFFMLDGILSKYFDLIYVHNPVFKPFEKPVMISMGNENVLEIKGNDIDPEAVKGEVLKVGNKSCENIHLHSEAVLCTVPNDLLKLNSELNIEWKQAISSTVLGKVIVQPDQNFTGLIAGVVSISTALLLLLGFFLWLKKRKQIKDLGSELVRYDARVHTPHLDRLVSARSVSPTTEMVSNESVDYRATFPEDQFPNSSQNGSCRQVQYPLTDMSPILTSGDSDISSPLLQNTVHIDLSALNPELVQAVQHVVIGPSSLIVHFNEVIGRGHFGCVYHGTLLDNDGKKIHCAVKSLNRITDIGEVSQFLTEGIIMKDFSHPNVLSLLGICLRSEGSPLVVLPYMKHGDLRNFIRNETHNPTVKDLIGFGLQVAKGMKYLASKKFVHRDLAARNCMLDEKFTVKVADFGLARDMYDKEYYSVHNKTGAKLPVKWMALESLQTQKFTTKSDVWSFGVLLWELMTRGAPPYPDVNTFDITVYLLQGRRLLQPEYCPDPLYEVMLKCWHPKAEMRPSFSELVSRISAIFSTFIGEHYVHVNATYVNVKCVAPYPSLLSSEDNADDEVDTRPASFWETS

[9] = target: Hepatocyte growth factor receptor (Homo sapiens) (UniProt P08581); settings: at 1 µM
[10] = target: T2, Muscle, skeletal receptor tyrosine-protein kinase (Homo sapiens) (UniProt O15146); settings: at 0.1 µM
T2 sequence (whole entry): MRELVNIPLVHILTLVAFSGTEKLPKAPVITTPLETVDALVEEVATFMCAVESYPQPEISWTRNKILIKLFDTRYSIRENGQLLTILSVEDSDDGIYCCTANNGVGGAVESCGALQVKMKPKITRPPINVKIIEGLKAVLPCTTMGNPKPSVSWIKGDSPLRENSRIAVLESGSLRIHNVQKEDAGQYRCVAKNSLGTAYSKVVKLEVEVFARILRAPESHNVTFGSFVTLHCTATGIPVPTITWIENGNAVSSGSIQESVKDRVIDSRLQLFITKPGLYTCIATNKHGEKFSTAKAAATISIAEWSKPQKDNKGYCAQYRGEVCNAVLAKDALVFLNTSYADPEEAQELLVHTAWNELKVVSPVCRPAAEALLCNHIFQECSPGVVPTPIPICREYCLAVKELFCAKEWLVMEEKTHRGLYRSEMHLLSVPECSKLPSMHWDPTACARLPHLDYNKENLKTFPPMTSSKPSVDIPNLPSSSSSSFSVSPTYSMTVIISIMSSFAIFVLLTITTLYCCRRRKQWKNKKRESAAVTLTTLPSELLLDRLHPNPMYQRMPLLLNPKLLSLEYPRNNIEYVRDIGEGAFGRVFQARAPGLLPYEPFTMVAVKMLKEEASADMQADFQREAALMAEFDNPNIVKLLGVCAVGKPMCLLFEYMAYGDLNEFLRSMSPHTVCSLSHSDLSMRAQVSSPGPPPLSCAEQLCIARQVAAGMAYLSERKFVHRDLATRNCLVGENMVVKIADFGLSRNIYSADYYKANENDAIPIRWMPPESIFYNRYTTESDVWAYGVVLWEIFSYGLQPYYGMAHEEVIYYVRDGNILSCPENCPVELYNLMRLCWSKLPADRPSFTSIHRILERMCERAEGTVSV

[11] = target: T2, Muscle, skeletal receptor tyrosine-protein kinase (Homo sapiens); settings: at 1 µM
[12] = target: Platelet-derived growth factor receptor alpha (Homo sapiens) (UniProt P16234); settings: at 0.1 µM
[13] = target: Platelet-derived growth factor receptor alpha (Homo sapiens) (UniProt P16234); settings: at 1 µM
[14] = system: Platelet-derived growth factor receptor alpha (Homo sapiens), P16234 [D842V]; settings: at 0.1 µM
Chain of Platelet-derived growth factor receptor alpha (Homo sapiens), P16234 [D842V] (P16234 whole entry D842V): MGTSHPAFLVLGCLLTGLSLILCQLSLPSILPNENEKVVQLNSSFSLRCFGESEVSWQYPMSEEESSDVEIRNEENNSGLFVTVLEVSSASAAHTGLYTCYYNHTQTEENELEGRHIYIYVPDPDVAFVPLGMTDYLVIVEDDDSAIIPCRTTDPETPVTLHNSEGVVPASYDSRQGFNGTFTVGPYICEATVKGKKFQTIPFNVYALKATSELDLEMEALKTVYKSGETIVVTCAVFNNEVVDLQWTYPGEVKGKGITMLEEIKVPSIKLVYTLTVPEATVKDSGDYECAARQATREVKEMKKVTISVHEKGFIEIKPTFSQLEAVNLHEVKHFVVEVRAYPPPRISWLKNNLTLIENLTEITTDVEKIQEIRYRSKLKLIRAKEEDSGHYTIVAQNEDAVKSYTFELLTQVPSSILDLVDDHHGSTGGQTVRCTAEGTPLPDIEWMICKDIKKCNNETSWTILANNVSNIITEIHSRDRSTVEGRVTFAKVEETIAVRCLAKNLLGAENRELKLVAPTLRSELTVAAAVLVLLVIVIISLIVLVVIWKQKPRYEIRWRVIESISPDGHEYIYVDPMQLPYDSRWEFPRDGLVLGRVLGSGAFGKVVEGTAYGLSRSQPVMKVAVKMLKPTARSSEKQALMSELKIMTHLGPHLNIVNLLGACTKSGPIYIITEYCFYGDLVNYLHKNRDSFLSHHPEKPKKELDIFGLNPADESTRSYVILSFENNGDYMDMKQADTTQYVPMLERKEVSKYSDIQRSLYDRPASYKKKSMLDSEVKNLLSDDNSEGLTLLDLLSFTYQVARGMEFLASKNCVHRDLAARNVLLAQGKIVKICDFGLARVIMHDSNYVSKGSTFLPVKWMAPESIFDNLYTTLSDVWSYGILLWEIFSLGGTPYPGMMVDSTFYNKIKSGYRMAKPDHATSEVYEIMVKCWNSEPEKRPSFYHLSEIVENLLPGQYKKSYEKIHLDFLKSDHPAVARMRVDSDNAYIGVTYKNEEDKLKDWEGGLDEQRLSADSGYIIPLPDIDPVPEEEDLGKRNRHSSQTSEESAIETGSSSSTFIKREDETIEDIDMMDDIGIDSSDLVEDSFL

[15] = system: Platelet-derived growth factor receptor alpha (Homo sapiens), P16234 [D842V]; settings: at 1 µM
[16] = system: Platelet-derived growth factor receptor alpha (Homo sapiens), P16234 [T674I]; settings: at 0.1 µM
[17] = system: Platelet-derived growth factor receptor alpha (Homo sapiens), P16234 [T674I]; settings: at 1 µM
[18] = system: Platelet-derived growth factor receptor alpha (Homo sapiens), P16234 [V561D]; settings: at 0.1 µM
[19] = system: Platelet-derived growth factor receptor alpha (Homo sapiens), P16234 [V561D]; settings: at 1 µM
[20] = target: Platelet-derived growth factor receptor beta (Homo sapiens) (UniProt P09619); settings: at 0.1 µM;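 also: reported value is the mean percent inhibition of the kinase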
Chain of Platelet-derived growth factor receptor beta (Homo sapiens) (P09619 whole entry): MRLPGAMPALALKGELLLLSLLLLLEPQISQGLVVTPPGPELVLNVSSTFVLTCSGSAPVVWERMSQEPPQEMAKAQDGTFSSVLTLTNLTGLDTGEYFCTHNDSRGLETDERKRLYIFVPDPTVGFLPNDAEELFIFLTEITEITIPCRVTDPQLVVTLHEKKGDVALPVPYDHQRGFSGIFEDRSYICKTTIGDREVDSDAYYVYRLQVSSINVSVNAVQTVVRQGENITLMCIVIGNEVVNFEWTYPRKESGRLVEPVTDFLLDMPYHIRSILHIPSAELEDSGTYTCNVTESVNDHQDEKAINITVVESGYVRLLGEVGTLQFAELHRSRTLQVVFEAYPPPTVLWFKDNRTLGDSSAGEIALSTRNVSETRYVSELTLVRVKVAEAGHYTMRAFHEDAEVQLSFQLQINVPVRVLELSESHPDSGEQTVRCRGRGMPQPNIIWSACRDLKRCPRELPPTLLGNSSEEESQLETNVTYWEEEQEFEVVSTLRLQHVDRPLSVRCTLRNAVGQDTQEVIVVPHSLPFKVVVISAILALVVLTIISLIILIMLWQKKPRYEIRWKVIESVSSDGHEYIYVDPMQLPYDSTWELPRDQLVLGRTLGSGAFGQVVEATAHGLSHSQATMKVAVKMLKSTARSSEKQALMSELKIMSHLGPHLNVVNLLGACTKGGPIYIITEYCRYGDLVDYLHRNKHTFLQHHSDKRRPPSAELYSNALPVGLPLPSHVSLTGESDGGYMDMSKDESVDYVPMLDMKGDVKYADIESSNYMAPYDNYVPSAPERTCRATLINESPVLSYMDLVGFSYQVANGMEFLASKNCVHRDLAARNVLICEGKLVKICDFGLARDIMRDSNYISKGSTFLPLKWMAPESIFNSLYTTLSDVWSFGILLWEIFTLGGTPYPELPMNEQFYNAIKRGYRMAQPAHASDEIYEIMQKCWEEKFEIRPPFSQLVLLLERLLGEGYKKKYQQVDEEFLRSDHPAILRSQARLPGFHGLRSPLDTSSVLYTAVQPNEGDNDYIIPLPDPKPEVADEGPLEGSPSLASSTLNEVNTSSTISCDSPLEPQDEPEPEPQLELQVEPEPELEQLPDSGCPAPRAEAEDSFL

Chain of Leukocyte tyrosine kinase receptor (Homo sapiens) (P29376 whole entry): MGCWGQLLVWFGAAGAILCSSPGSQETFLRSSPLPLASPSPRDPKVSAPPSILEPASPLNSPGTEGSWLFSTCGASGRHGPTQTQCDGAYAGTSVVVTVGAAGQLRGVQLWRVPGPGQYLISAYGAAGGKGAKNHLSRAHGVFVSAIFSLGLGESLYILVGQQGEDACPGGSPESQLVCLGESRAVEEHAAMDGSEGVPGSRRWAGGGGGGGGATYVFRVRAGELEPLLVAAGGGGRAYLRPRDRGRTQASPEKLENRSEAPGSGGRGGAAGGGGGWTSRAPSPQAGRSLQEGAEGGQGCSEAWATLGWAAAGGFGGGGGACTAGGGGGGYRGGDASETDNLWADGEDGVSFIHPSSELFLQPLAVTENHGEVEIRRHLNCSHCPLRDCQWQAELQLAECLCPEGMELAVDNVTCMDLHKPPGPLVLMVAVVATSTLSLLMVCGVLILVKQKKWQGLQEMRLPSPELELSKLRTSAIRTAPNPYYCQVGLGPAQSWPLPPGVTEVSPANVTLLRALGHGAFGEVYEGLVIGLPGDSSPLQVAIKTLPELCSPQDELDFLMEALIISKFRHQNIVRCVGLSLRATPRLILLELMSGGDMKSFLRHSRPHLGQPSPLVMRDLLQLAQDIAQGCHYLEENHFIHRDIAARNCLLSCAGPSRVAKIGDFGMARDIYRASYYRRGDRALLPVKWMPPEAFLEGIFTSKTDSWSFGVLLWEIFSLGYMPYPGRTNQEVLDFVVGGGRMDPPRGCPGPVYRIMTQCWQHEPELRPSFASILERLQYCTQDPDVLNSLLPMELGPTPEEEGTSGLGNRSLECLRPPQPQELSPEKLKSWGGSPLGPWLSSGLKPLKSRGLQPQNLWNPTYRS
Chain of Tyrosine-protein kinase Lyn (Homo sapiens) (P07948 2-512 limits assumed): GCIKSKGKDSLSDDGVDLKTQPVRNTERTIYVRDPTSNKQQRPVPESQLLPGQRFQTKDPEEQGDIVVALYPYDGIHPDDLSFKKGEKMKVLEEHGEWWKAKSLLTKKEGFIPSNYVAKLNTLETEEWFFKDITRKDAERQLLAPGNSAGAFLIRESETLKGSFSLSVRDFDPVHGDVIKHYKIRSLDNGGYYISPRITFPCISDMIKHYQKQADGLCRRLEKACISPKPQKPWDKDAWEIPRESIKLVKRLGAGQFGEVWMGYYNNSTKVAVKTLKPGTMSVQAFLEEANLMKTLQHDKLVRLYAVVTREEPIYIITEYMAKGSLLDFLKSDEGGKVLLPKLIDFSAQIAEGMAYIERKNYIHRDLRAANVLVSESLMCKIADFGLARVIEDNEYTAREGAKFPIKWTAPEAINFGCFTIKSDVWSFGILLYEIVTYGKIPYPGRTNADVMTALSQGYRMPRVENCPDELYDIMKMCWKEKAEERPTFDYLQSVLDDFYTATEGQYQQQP

Compound | inhibition [1] | inhibition [2] | inhibition [3] | inhibition [4] | inhibition [5] | inhibition [6] | inhibition [7] | inhibition [8] | inhibition [9] | inhibition [10] | inhibition [11] | inhibition [12] | inhibition [13] | inhibition [14] | inhibition [15] | inhibition [16] | inhibition [17] | inhibition [18] | inhibition [19] | inhibition [20]
COc1ccc(-c2nn3ncccc3c2-c2ccnc(Nc3ccc4c(c3)OCCO4)n2)cc1 | 23.5% | 13.8% | 60.4% | 9.96% | 55.4% | -0.06% | 12.9% | -1.3% | 8.57% | -0.81% | -1.95% | 6.34% | 29.6% | 0.81% | 11.7% | 4.01% | 15.3% | 6.6% | 39.6% | 4.03%
COc1ccc(CNC(=O)c2ccc(-c3cc(-c4nnc(C)o4)ccc3C)cc2)cc1 | 4.21% | 4.62% | 7.5% | 2.67% | 7.12% | 3.37% | 3.49% | 11.8% | 10.3% | 3.25% | -7.05% | 12.6% | 16.5% | 3.66% | 3.96% | 5.1% | 6.47% | 7.3% | 4.07% | 8.68%
CCn1c(-c2nonc2N)nc2c(C#CC(C)(C)O)nc(OC[C@H](N)c3ccccc3)cc21 | 17.1% | 4.19% | 4.52% | 2.36% | 4.2% | 5.78% | 3.59% | 6.32% | 1.76% | 0.54% | 5.52% | 4.66% | 43.8% | 12.2% | 61.6% | 9.88% | 47% | 4.88% | 42.3% | 13%
Nc1ncc(-c2cccc(S(N)(=O)=O)c2)c2scc(-c3ccc(F)c(Cl)c3)c12 | 54.6% | 14% | 56.7% | 10.5% | 50% | 0.36% | 10.6% | 4.62% | 3.25% | 2.5% | 1.44% | 18.9% | 72.1% | 7.66% | 42.4% | 4.52% | 10.5% | 36.8% | 78.1% | 14.8%
c1cc(-c2cnn3nc(N4CCOCC4)ccc23)nc(NC2CC2)n1 | 6.33% | 3.58% | 2.39% | 2.01% | 3.12% | 1.15% | 6.24% | -2.37% | 2.41% | 4.2% | 9.05% | 31.9% | 76.8% | 21.2% | 75.8% | 2.78% | 17.5% | 18.1% | 72.4% | 12.5%
CC(=O)Nc1cccc(C#Cc2cncnc2Nc2ccc(OCc3cccc(F)c3)c(Cl)c2)c1 | 0.9% | 1.26% | 1.6% | 1.1% | 0.14% | 1.62% | 2.65% | 4.11% | 1.83% | 2.39% | 6.82% | 8.71% | 15.1% | 1.39% | 1.82% | 5.24% | 1.24% | -4.05% | 4.74% | 3.29%
CCN1CCC(CC(=O)Nc2n[nH]c3nnc(-c4cccc(F)c4F)cc23)CC1 | 1.45% | 3.32% | 3.55% | 2.16% | 2.2% | -1.66% | -0.36% | 4.54% | 9.2% | 1.85% | -2.42% | 5.32% | 10.4% | 4.75% | 2.84% | 3.48% | 4.83% | 2.85% | 3.83% | -0.56%
Clc1ccc(-c2nn3ncccc3c2-c2ccnc(Nc3ccccc3)n2)cc1 | 3.81% | 7.57% | 40.7% | 4.2% | 35.4% | 0.11% | 6.33% | 4.95% | 4.06% | 1.49% | 1.46% | 6.5% | 31.3% | 6.95% | 18.8% | 3.65% | 8.75% | 12.4% | 42% | 6.84%
COc1ccc(-c2cc(-c3c[nH]nc3-c3ccccn3)ccn2)cc1 | 5.89% | 6.64% | 15.2% | 3.87% | 11.2% | 1.3% | 2.69% | 8.94% | 3.52% | 3.4% | 4.1% | 13.7% | 42.1% | 14.9% | 58.7% | 7.15% | 9.53% | 11.1% | 40.6% | 7.26%
NC(=O)c1sc(-n2cnc3ccc(C(F)(F)F)cc32)cc1OCc1ccccc1Br | 3.98% | 5.8% | 6.03% | 2.92% | 3.3% | 1.71% | 1.36% | 3.13% | -0.12% | 4.43% | 2.38% | 4.59% | 11% | 1.61% | 5.02% | 5.32% | 5.62% | 3.53% | 4.84% | -1.07%
N#Cc1c(NC(=O)c2ccc(F)cc2)sc2c1CCCC2 | 0.33% | 0.87% | 2.77% | 0.6% | 2.84% | -0.51% | 0.78% | 1% | 2.01% | 1.9% | 2.55% | 5.56% | 7.32% | 1.23% | 1% | 3.5% | 3.1% | 0.92% | 3.17% | 1.37%
FC(F)(F)c1cccc(-c2nn3ncccc3c2-c2ccnc(Nc3ccc4c(c3)OCCO4)n2)c1 | 1.73% | 7.06% | 39.5% | 5.18% | 33.9% | 4.3% | 40% | 7.83% | 5.36% | 1.28% | 2.21% | 5.63% | 15.1% | 3.38% | 5.8% | 2.79% | 3.91% | 1.96% | 15.8% | 6.05%
CC(=O)NCc1cccc(C#Cc2cncnc2Nc2ccc(OCc3cccc(F)c3)c(Cl)c2)c1 | 0.67% | -0.07% | -0.62% | -0.59% | -1.18% | 0.61% | 2.93% | 4.9% | 1.83% | -0.6% | 3.72% | 0.56% | 6.14% | 1.48% | 1.63% | 2.23% | 3.66% | 5.19% | 2.8% | 0.9%
